# Test results published in PubChem BioAssay (Tox21).
# Unmarked numbers belong to inactive results. Inconclusive results are not listed. A call without a number means that no potency is given here. Active and inactive are the calls of the source. Unless noted, calls follow the shape of the full dose curve.
# What was measured:
# [1] = Nuclear factor erythroid 2-related factor 2/antioxidant responsive element (Nrf2/ARE) small molecule agonists: qHTS cell viability counter screen in human keratinocytes (AID 1919968; active = well fitted curve in the direction sought with a large enough effect in the repeat runs; an effect the other way counts as inactive or inconclusive; also: nearly all actives have a fitted effect of over 55% in size; also: potency is read from the fitted curve at half-maximal effect)
# Summary of the method: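 Seed 1,500 KeratinoSens cells per well, then incubate 5 h at 37 C/5% CO2. Add compounds in DMSO and incubate 23 h. Add CellTiter-Fluor, wait 1 h and read fluorescence.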
# [2] = Nuclear factor erythroid 2-related factor 2/antioxidant responsive element (Nrf2/ARE) small molecule agonists: luciferase reporter gene qHTS assay in human keratinocytes (AID 1919969); also: nearly all actives have a fitted effect of over 35% in size; also: potency is read from the fitted curve at half-maximal effect
# [3] = target: KiSS-1 receptor (Homo sapiens) (UniProt Q969F8); experiment: Human kisspeptin (KISS1R) small molecule agonists, calcium flux assay in KISS1R-HEK293 cells (AID 1920064; active = well fitted curve in the direction sought with a large enough effect in the repeat runs; an effect the other way counts as inactive or inconclusive)
# Chain of KiSS-1 receptor (Homo sapiens) (Q969F8 whole entry, looked up): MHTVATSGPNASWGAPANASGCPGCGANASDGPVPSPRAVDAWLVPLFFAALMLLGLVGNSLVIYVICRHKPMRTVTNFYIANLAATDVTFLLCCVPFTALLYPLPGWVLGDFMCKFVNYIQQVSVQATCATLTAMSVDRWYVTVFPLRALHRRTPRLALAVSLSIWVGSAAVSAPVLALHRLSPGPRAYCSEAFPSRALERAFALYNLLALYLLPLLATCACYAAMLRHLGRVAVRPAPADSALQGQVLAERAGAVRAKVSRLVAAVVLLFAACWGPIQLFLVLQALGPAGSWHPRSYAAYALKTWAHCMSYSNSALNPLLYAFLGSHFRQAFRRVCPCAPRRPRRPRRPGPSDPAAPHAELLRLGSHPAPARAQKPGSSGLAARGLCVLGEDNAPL
# Summary of the method: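 Cells plated and incubated 18 h; dye added, 1 h at 37 C; compounds in DMSO pinned in; signal read at 480/540 nm every second for 3 min. Each compound tested at 15 concentrations in triplicate.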
# [4] = G protein-coupled receptor (GPCR) small molecule agonists, calcium flux assay: HEK293 wild type cell line counter screen (AID 1920065); also: potency is read from the fitted curve at half-maximal effect
# Summary of the method: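 Counter-screen of the Tox21 10K library for non-specific calcium release: dye-loaded cells received compounds in DMSO and were monitored by kinetic fluorescence (480/540 nm, 3 min). Fifteen concentrations, run in triplicate.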
# [5] = p53 small molecule agonists, cell-based qHTS assay with human liver microsomes (AID 1963577);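 also: p53 response element beta-lactamase reporter cells with liver microsomes plus NADPH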
# Summary of the method: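 HLM-supplemented p53RE-bla reporter assay: 16 h compound exposure at 37 C, microsomes and NADPH each 0.5 mg/mL final, read by fluorescence intensity.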
# [6] = p53 small molecule agonists, cell-based qHTS assay with rat liver microsomes (AID 1963578)
# Summary of the method: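 Quantitative HTS of the Tox21 10K library: p53RE-bla cells, rat liver microsomes plus NADPH at 0.5 mg/mL final each, 16 h at 37 C, beta-lactamase fluorescence detection.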
# [7] = p53 small molecule agonists, cell-based qHTS assay with human liver microsomes: qHTS cell viability counter screen (AID 1963579); also: nearly all actives have a fitted effect of over 45% in size; also: potency is read from the fitted curve at half-maximal effect
# Summary of the method: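 Viability of p53RE-bla cells is measured as CellTiter-Glo luminescence following a 16 h, 37 C incubation with compound, liver microsomes from human donors and NADPH.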
# [8] = p53 small molecule agonists, cell-based qHTS assay with rat liver microsomes: qHTS cell viability counter screen (AID 1963580); also: nearly all actives have a fitted effect of over 45% in size; also: potency is read from the fitted curve at half-maximal effect
# Summary of the method: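 Intracellular ATP, by CellTiter-Glo luminescence, defines viability. HCT-116 p53RE-bla cells, 4,000 per well, were compound-treated in the presence of rat liver microsomes and NADPH for 16 h at 37 C.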
# [9] = p53 small molecule agonists, cell-based qHTS assay: qHTS cell viability counter screen (AID 1963581); also: nearly all actives have a fitted effect of over 45% in size; also: potency is read from the fitted curve at half-maximal effect
# Summary of the method: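 Cells: HCT-116 with p53 response element-driven beta-lactamase. Treatment: 16 h, 37 C, compounds in DMSO. Read: CellTiter-Glo luminescence after 30 min RT.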
# [10] = p53 small molecule agonists, cell-based qHTS assay (AID 1963582; active = well fitted activation curve with a large enough effect in the signal ratio in the repeat runs, not every such curve was filed as active; the % refers to the signal ratio)
# Summary of the method: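 Quantitative HTS in p53RE-bla cells: after a 5 h settling period, compounds delivered in DMSO were left on cells for 16 h at 37 C, and reporter induction was measured as fluorescence following 2 h substrate loading.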
# [11] = target: 5-hydroxytryptamine receptor 2A (Homo sapiens) (UniProt P28223); experiment: 5-hydroxytryptamine receptor 2A (HTR2A) small molecule agonists, cell-based qHTS assay (AID 1963587); also: nearly all actives have a fitted effect of over 30% in size; also: potency is read from the fitted curve at half-maximal effect
# Chain of 5-hydroxytryptamine receptor 2A (Homo sapiens) (P28223 whole entry, looked up): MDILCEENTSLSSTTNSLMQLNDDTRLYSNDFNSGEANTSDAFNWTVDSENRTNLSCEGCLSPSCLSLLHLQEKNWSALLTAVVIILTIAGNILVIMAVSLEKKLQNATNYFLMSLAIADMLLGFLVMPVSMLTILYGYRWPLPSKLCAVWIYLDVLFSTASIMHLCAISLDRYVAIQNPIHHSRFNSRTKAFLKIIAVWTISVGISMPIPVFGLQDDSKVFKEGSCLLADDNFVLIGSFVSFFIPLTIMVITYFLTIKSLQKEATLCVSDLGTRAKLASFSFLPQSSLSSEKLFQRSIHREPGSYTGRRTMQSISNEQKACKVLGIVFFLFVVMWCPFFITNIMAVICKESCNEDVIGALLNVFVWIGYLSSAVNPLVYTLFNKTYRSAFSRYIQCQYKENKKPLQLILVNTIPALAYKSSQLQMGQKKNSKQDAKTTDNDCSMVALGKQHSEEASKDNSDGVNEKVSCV
# Summary of the method: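 Kinetic calcium-flux fluorescence (2 min, 1 sec intervals) after compound addition in agonist mode. HTR2A-CHO cells were cultured 18 h, then dye-loaded 1 h at 37 C.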
# [12] = target: Muscarinic acetylcholine receptor M1 (Homo sapiens) (UniProt P11229); experiment: Cholinergic receptor muscarinic 1 (CHRM1) small molecule agonists, cell-based qHTS assay (AID 1963589); also: nearly all actives have a fitted effect of over 35% in size
# Chain of Muscarinic acetylcholine receptor M1 (Homo sapiens) (P11229 whole entry, looked up): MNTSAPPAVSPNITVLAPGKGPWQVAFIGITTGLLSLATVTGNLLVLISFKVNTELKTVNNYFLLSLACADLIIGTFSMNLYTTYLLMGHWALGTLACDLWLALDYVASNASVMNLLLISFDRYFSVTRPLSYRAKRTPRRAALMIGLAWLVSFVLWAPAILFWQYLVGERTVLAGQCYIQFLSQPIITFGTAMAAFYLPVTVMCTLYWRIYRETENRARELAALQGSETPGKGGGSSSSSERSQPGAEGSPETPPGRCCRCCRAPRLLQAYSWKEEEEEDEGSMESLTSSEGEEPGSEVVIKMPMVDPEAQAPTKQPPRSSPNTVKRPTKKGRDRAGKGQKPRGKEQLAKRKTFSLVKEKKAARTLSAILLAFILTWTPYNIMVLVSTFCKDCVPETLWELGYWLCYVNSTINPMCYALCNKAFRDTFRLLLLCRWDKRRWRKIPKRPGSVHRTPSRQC
# Summary of the method: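 Agonist-mode qHTS in CHO cells stably carrying human muscarinic M1. Intracellular calcium is tracked by fluorescence every second after compound transfer; each compound runs at 15 concentrations in three independent runs.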
# [13] = cAMP Responsive Elements (CRE) small molecule agonists, cell-based qHTS assay (AID 1963590)
# Summary of the method: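 Agonist mode qHTS in CRE-bla HEK 293T cells: compounds dosed from DMSO for 3 h at 37 C/5% CO2, followed by LiveBLAzer B/G FRET substrate for 2 h at room temperature.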
# [14] = cAMP Responsive Elements (CRE) small molecule antagonists, cell-based qHTS assay (AID 1963591; active = well fitted inhibition curve with a large enough effect in the signal ratio in the repeat runs, not every such curve was filed as active; the % refers to the signal ratio)
# Summary of the method: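 Antagonist mode: test compounds are co-incubated with the adenylyl cyclase activator NKH477 (0.25 uM final) on CRE-bla HEK293T cells for 3 h at 37 °C, followed by LiveBLAzer substrate loading.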
# [15] = target: Beta-2 adrenergic receptor (Homo sapiens) (UniProt P07550); experiment: Adrenergic beta2 receptor (ADRB2) small molecule antagonists, cell-based qHTS assay (AID 1963592); also: series mostly up to about 92 µM; nearly all actives have a fitted effect of over 50% in size
# Chain of Beta-2 adrenergic receptor (Homo sapiens) (P07550 whole entry, looked up): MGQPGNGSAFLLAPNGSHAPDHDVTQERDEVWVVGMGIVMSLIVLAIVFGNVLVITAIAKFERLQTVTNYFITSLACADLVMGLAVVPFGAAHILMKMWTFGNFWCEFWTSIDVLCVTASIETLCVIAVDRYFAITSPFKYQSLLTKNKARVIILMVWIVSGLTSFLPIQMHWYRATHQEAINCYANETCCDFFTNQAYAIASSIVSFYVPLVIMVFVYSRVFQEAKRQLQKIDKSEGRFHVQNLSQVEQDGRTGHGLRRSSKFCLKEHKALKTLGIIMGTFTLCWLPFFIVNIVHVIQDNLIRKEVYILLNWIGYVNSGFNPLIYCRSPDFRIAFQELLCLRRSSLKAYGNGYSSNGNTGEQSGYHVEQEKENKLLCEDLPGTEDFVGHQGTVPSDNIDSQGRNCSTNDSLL
# Summary of the method: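 Cells (CHO, stable ADRB2 overexpression) incubated 18-20hr at 37C; compounds added from DMSO; agonist mix (1nM isoproterenol, 100uM IBMX, 25uM Ro-20-1724) added; 0.5hr RT; d2-cAMP and anti-cAMP-cryptate added; 1hr RT; 665/615 nm read.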
# [16] = target: D(2) dopamine receptor (Homo sapiens) (UniProt P14416); experiment: Dopamine D2 receptor (DRD2) small molecule agonists, cell-based qHTS assay (AID 1963594); also: nearly all actives have a fitted effect of over 35% in size
# Chain of D(2) dopamine receptor (Homo sapiens) (P14416 whole entry, looked up): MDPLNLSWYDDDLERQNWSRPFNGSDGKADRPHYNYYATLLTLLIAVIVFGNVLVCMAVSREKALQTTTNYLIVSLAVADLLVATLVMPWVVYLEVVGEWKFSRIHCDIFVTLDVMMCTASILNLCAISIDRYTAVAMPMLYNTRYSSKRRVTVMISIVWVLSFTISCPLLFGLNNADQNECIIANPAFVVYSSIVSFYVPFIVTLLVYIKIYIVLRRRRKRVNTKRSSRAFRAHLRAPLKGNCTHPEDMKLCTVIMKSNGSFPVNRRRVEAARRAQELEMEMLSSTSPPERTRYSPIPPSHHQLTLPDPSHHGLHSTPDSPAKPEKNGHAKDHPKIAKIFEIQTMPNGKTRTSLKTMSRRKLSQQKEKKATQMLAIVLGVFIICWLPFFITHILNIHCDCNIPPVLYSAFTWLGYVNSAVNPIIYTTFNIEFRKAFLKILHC
# Summary of the method: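 cAMP accumulation in DRD2-HEK293 cells measured by HTRF after 1 h detection; compounds added 10 min before NKH477 (200nM […]) forskolin-analogue stimulation, 30 min at room temperature, with Ro20-1724 present at 0.1 mM final.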
# [17] = target: D(2) dopamine receptor (Homo sapiens) (UniProt P14416); experiment: Dopamine D2 receptor (DRD2) small molecule antagonists, cell-based qHTS assay (AID 1963595; active = well fitted inhibition curve with a large enough effect in the signal ratio in the repeat runs, with a control signal flat; the % refers to the signal ratio; also: potency is read from the fitted curve at half-maximal effect)
# Summary of the method: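 HEK293 cells stably expressing DRD2 were preincubated with 0.1 mM Ro20-1724, then with compound for 10 min at room temperature. Cells were stimulated with 200 nM NKH477 plus 12 nM quinpirole for 30 min, and cAMP was read by HTRF.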
# [18] = target: 5-hydroxytryptamine receptor 2A (Homo sapiens) (UniProt P28223); experiment: 5-hydroxytryptamine receptor 2A (HTR2A) small molecule antagonists, cell-based qHTS assay (AID 1963586); also: nearly all actives have a fitted effect of over 45% in size; also: potency is read from the fitted curve at half-maximal effect
# Summary of the method: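 Antagonist-mode intracellular calcium assay: DOI (4 nM) added after 5 min compound pre-incubation at room temperature to dye-loaded HTR2A-CHO cells. Fluorescence followed for 3 min, sampled every second.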
# [19] = target: Muscarinic acetylcholine receptor M1 (Homo sapiens) (UniProt P11229); experiment: Cholinergic receptor muscarinic 1 (CHRM1) small molecule antagonists, cell-based qHTS assay (AID 1963588); also: nearly all actives have a fitted effect of over 40% in size; also: potency is read from the fitted curve at half-maximal effect
# Summary of the method: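 CHRM1-CHO calcium-flux assay, antagonist mode. Cells were seeded 18 h, dye-loaded 1 h at 37 C and given compound for 5 min at RT, then acetylcholine was added at 50nM. FDSS fluorescence was read 3 min; 15 concentrations, three runs.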
# [20] = target: Gonadotropin-releasing hormone receptor (Homo sapiens) (UniProt P30968); experiment: Human gonadotropin-releasing hormone receptor (GnRHR) small molecule agonists, calcium flux assay in GnRHR-HEK293 cells (AID 1920063); also: nearly all actives have a fitted effect of over 35% in size
# Chain of Gonadotropin-releasing hormone receptor (Homo sapiens) (P30968 whole entry, looked up): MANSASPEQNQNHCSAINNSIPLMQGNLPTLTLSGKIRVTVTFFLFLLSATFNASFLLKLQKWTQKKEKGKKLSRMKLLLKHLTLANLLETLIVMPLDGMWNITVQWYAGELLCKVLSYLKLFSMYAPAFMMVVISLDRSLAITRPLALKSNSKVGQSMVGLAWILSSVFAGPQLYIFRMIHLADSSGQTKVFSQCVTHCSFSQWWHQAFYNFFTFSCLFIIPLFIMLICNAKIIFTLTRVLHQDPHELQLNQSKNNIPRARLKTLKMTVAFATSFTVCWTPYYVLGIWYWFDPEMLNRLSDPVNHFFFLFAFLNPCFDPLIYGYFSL
# Summary of the method: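 Cells: HEK293 stably expressing human GnRHR. Steps: overnight (18 h) culture, 1 h calcium dye loading at 37 C, compound addition, kinetic fluorescence read at 480/540 nm. Each compound tested at 15 concentrations in triplicate.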
structure (smiles),measurement,setting,value
Cc1ccc2c(c1)C1CN(C)CCC1N2 (centres undefined),"activity change, negative = cytotoxicity",[1],-10.1% [at 19 µM]
same,"activity, positive = activation",[2],-3.42% [at 19 µM]
same,activation,[3],-0.319% [at 15.8 µM]
same,activation,[4],-0.508% [at 11.8 µM]
same,activation,[5],3.07% [at 13.5 µM]
same,activation,[6],-0.463% [at 13.6 µM]
same,"activity change, negative = cytotoxicity",[7],-1.76% [at 13.5 µM]
same,"activity change, negative = cytotoxicity",[8],-8.73% [at 13.5 µM]
same,"activity change, negative = cytotoxicity",[9],13.5% [at 13.5 µM]
same,activation,[10],0% [at 13.5 µM]
same,Potency,[11],0.165 µM (active)
same,activation,[12],-0.313% [at 15.8 µM]
same,activation,[13],-1.75% [at 19 µM]
same,"activity change, negative = inhibition",[14],-7.6% [at 18.9 µM]
same,"activity change, negative = inhibition",[15],-2.7% [at 19 µM]
same,activation,[16],-2.85% [at 19 µM]
same,"activity change, negative = inhibition",[17],-2.92% [at 18.9 µM]
Oc1ccc(C(=C(Cl)Cl)c2ccc(O)cc2)cc1,Potency,[1],68.5 µM (active)
same,Potency,[2],inactive
same,Potency,[3],inactive
same,Potency,[4],inactive
same,Potency,[5],inactive
same,Potency,[6],inactive
same,Potency,[7],51.2 µM (active)
same,Potency,[8],inactive
same,Potency,[10],inactive
same,Potency,[18],inactive
same,Potency,[12],inactive
same,Potency,[13],inactive
same,Potency,[16],inactive
same,Potency,[17],inactive
O=S1(=O)OC(c2cc(Br)c(O)c(Br)c2)(c2cc(Br)c(O)c(Br)c2)c2ccccc21,Potency,[1],14.1 µM (active)
same,Potency,[2],inactive
same,Potency,[3],inactive
same,Potency,[4],inactive
same,Potency,[5],inactive
same,Potency,[6],inactive
same,Potency,[7],21 µM (active)
same,Potency,[8],18.7 µM (active)
same,Potency,[9],18.7 µM (active)
same,Potency,[11],inactive
same,Potency,[19],inactive
same,Potency,[12],inactive
same,Potency,[13],inactive
same,Potency,[14],inactive
CCN[C@H](C)Cc1cccc(C(F)(F)F)c1,Potency,[1],inactive
same,Potency,[2],inactive
same,Potency,[3],inactive
same,Potency,[4],inactive
same,Potency,[7],inactive
same,Potency,[8],inactive
same,Potency,[9],inactive
same,Potency,[13],inactive
same,Potency,[14],inactive
same,Potency,[16],inactive
CCCCCC[N+](=O)[O-],Potency,[1],inactive
same,Potency,[20],inactive
same,Potency,[3],inactive
same,Potency,[4],inactive
same,Potency,[5],inactive
same,Potency,[6],inactive
same,Potency,[7],inactive
same,Potency,[8],inactive
same,Potency,[9],inactive
same,Potency,[10],inactive
same,Potency,[18],inactive
same,Potency,[11],inactive
same,Potency,[19],inactive
same,Potency,[12],inactive
same,Potency,[13],inactive
same,Potency,[14],inactive
same,Potency,[15],inactive
same,Potency,[16],inactive
same,Potency,[17],inactive
O=[N+]([O-])c1cc(C(F)(F)F)c(Cl)c([N+](=O)[O-])c1Nc1ncc(C(F)(F)F)cc1Cl,Potency,[1],9.69 µM (active)
same,Potency,[2],6.11 µM (active)
same,Potency,[3],inactive
same,Potency,[4],1.23 µM (active)
same,Potency,[7],45.8 µM (active)
same,Potency,[8],25.7 µM (active)
same,Potency,[9],40.8 µM (active)
same,Potency,[11],inactive
same,Potency,[19],0.472 µM (active)
same,Potency,[12],inactive
same,Potency,[16],inactive
CC1(C)CCC(Cc2ccc(Cl)cc2)C1(O)Cn1cncn1 (centres undefined),Potency,[1],inactive
same,Potency,[2],inactive
same,Potency,[3],inactive
same,Potency,[4],inactive
same,Potency,[7],45.8 µM (active)
same,Potency,[8],inactive
same,Potency,[9],inactive
same,Potency,[18],16.8 µM (active)
same,Potency,[19],inactive
same,Potency,[12],inactive
same,Potency,[16],inactive
CCn1cc[n+](C)c1 (tested in a mixture with another compound),Potency,[1],inactive
same,Potency,[2],inactive
same,Potency,[3],inactive
same,Potency,[7],inactive
same,Potency,[8],inactive
same,Potency,[9],inactive
same,Potency,[18],inactive
same,Potency,[11],inactive
same,Potency,[19],inactive
same,Potency,[12],inactive
same,Potency,[13],inactive
same,Potency,[14],inactive
same,Potency,[15],inactive
same,Potency,[16],inactive
same,Potency,[17],inactive
C=CC(=O)OCC(COC(=O)C=C)(COC(=O)C=C)COC(=O)C=C,Potency,[1],9.69 µM (active)
same,Potency,[2],6.11 µM (active)
same,Potency,[4],inactive
same,Potency,[5],inactive
same,Potency,[7],4.08 µM (active)
same,Potency,[9],10.2 µM (active)
same,Potency,[18],inactive
same,Potency,[11],inactive
same,Potency,[19],inactive
same,Potency,[12],inactive
same,Potency,[15],inactive
same,Potency,[16],inactive
same,Potency,[17],54.5 µM (active)
